Source: PubChem BioAssay (National Center for Advancing Translational Sciences (NCATS))
Rows were chosen to be rich in hits. Some 10% of all compounds tested hit in one or more screens of this group.
GPT2 inh = blocks human glutamate pyruvate transaminase 2; Q8TD30; 0.25% of 100,000 active; Potency, µM (doses to about 57.7 µM), actives largely listed as inhibitors; Recombinant GPT2, coupled pyruvate oxidase/HRP Amplex Red fluorescence; note: nearly all actives have a fitted effect of over 60% in size
Target sequence (Q8TD30 whole entry, looked up): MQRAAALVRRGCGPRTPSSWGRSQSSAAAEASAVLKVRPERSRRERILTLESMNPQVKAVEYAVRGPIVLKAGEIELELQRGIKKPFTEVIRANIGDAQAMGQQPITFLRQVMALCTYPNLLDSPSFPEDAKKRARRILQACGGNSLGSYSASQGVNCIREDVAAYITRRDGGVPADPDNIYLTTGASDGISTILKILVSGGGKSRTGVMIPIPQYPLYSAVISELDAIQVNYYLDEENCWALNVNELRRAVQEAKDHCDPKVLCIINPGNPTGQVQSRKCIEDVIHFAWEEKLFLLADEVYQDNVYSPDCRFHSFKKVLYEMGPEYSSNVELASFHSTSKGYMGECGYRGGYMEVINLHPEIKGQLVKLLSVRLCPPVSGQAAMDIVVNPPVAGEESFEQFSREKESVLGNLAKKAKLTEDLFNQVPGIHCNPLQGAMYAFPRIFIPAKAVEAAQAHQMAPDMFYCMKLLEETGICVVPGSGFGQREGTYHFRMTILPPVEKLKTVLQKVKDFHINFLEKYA
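Recombinant GPT2 (10ng/uL) with 250uM a-KG and 2mM L-alanine, 30 min at room temperature, in HEPES pH 7.5 buffer. Pyruvate detected by pyruvate oxidase/HRP/Amplex Red fluorescence after 30 min in the dark; AOA (50uM) as positive control.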
3T3 cytotox = cytotoxic compounds in NIH 3T3 cells | Potency, µM (titrated, usually from 96.7 µM), usual class: inhibitors | 4.3% of 94,000 active | NIH 3T3 viability, CellTiter-Glo ATP luminescence, 48-72 h; note: nearly all actives have a fitted effect of over 55% in size
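Cytotoxicity is measured as loss of cellular ATP: NIH 3T3 cells (400/well) are exposed to compound for 48 or 72 hr at 37 °C, then CellTiter-Glo luminescence is imaged after 10 min at room temperature.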
NPR1 antag = antagonists of human natriuretic peptide receptor Npr1; HEK293 hNpr1 GloSensor cGMP, ANP-stimulated luminescence; Potency, µM (highest dose often 46.3 µM), usual class: inhibitors; 1.6% of 76,000 active; AID 1347048; calls by dose curve; note: nearly all actives have a fitted effect of over 60% in size
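Compound pre-incubated 30 min at room temperature on GloSensor-loaded HEK293 cells stably carrying hNpr1 and the pGS-40F cGMP biosensor. Stimulation uses hNppA at 0.1 nM final; luminescence is taken at baseline and 20 min post-agonist.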
FLuc inh = blocks purified firefly luciferase enzyme activity; purified P. pyralis luciferase, luminescence, biochemical; 2.5% of 76,000 active; P08659; Potency, µM (top dose mostly 115 µM), most hits filed as inhibitors; note: nearly all actives have a fitted effect of over 65% in size
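Purified 10nM P. pyralis luciferase with 10uM D-luciferin and 10uM ATP in 50mM Tris acetate pH 7.5, 10mM Mg acetate, 0.01% Tween-20, 0.05% BSA. qHTS titration; luminescence read by CCD imager.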
HEK293 tox = kills HEK 293 cells; Potency, µM (series often up to 115 µM), usual class: inhibitors; 6.6% of 94,000 active; AID 1345083; HEK 293 viability, ATP luminescence (CellTiter-Glo), 48-72 h; note: nearly all actives have a fitted effect of over 60% in size
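HEK 293 cells at 250 cells/well were exposed to compounds by pintool transfer for 48 or 72 hr at 37 degree Celsius, 5% CO2. Viability was read as ATP-coupled luminescence with CellTiter-Glo after 10 min at room temperature.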
Each line names hits and unclear results; the compound was inactive in the other large screens. Unless noted, calls come from the whole dose curve; as a rule, active = well fitted curve in the direction sought with a large enough effect; inconclusive = small, poorly fitted or top-dose-only effect, or another doubt; inactive = no such curve, though single readings can be large; an effect the other way counts as inactive or inconclusive.

CCNC(=O)N[C@H]1C[C@@H](Cc2cc(CN3CCN(c4ccccc4)CC3)on2)C1(C)C	3T3 cytotox inconclusive, NPR1 antag inconclusive, HEK293 tox inconclusive
O=C(C1CCCN([S+](=O)([O-])c2cccc(C(F)(F)F)c2)C1)N1CCC(N2Cc3cccn3C2=O)CC1 (configuration not stated)	3T3 cytotox inconclusive, HEK293 tox inconclusive (no result: NPR1 antag, FLuc inh)
Cc1cccc(CN2CCCC23Cc2ccccc2CNC3=O)c1 (configuration not stated)	HEK293 tox inconclusive (no result: NPR1 antag, FLuc inh)
COCCOc1ccc2c(n1)CCN(C(=O)CCC1CCCC1)C2	NPR1 antag 11µM, FLuc inh inconclusive, HEK293 tox inconclusive
COc1ccc(-c2cc(C[C@@H]3CC[C@H](O)[C@@H](CNC(=O)Nc4ccccc4OC)O3)no2)cc1	3T3 cytotox inconclusive, HEK293 tox inconclusive
OCCC1CCN(c2ccc(-c3nc(CCCc4ccccc4)no3)cn2)CC1	none
N#Cc1ccc(C(=O)Nc2ccc([C@@H](O)[C@H]3COCC(=O)N3Cc3ccc(F)cc3)cc2)cc1	HEK293 tox inconclusive
COc1ccc(NC(=O)C2(Cc3ccccc3)CCCCC(=O)N2)cc1F (configuration not stated)	none
CNC(=O)CCn1ncc2cc(OCc3ccccc3-c3ccccc3Cl)ccc21	3T3 cytotox inconclusive, HEK293 tox inconclusive
Cc1ccc(-c2nnc(C3CN(C(=O)c4ccc(C)c(F)c4)CC34CCOCC4)o2)cc1 (configuration not stated)	HEK293 tox inconclusive
CC1(c2ccccc2)N(Cc2ccccc2F)C(=O)OC12CCN(C(=O)CCc1ccccn1)CC2 (configuration not stated)	3T3 cytotox inconclusive, HEK293 tox inconclusive
O=C(Nc1cc(F)cc(F)c1)N1CCCC2(C1)Nc1cccnc1NC2=NC1CCCC1 (configuration not stated)	3T3 cytotox inconclusive, HEK293 tox 40µM
CC(=O)N1CCN(c2nccc(Nc3ccccc3Cl)n2)CC1	none (no result: NPR1 antag, FLuc inh)
Cn1cc(CN2CCNc3cnc(-c4ccccc4)cc3C2)cn1	3T3 cytotox 31.6µM, HEK293 tox inconclusive
CN(C)C(=O)c1cc2c(s1)CCC(C(=O)Nc1ccc(F)c(Cl)c1)C2 (configuration not stated)	3T3 cytotox inconclusive, HEK293 tox inconclusive
Cc1cc(-c2cc3c(cn2)CN(Cc2ccc(C(F)(F)F)cc2)CCN3)ccn1	3T3 cytotox 79µM, NPR1 antag 28µM, FLuc inh 63µM, HEK293 tox 63µM
CN1CCC(N2CC[C@H](c3nc4ccccc4[nH]3)C2)CC1	FLuc inh 70.8µM
Cc1nn(-c2ccc(F)cc2)c(Oc2ccccc2)c1CCC(=O)NCC1CC1	GPT2 inh inconclusive, 3T3 cytotox inconclusive, NPR1 antag inconclusive, HEK293 tox inconclusive
COc1ccc(C(=O)N2CCOCC3(CN(Cc4cccc(Cl)c4)C3)C2)cc1OC	3T3 cytotox inconclusive, HEK293 tox 45µM
O=C(Nc1ccccc1F)N1CCC(Oc2ccccc2-c2nc(C3CC3)no2)C1 (configuration not stated)	3T3 cytotox inconclusive, HEK293 tox inconclusive (no result: NPR1 antag, FLuc inh)
Cn1ccc2c(C(=O)NCCc3cnc[nH]3)nc(-c3cnn(Cc4ccccc4)c3)cc21	3T3 cytotox 79.4µM, HEK293 tox inconclusive
CCN(CC)C(=O)CCc1c(C)nn(-c2cccc(C)c2)c1Oc1ccc(F)cc1F	3T3 cytotox 35µM, HEK293 tox 25µM
Fc1cccc(-c2cnc(Nc3cncnc3)c3c2CCO3)c1	HEK293 tox inconclusive
CC1(c2ccccc2)N(Cc2ccccc2)C(=O)OC12CCN(Cc1c[nH]c3ccccc13)CC2 (configuration not stated)	3T3 cytotox 22µM, NPR1 antag inconclusive, HEK293 tox 28µM
COc1ccc(Nc2cnc3ccc(-c4ccc(OC)c(OC)c4)nn23)cn1	GPT2 inh inconclusive, 3T3 cytotox 32µM, FLuc inh inconclusive, HEK293 tox 63µM
O=C(Cc1ccccc1)Nc1ccc([C@@H](O)[C@H]2COCC(=O)N2Cc2ccc(C(F)(F)F)cc2)cc1	3T3 cytotox 79µM, HEK293 tox inconclusive
COCCCn1c(=O)c(C(=O)NCC(F)(F)F)nc2cccnc21	none (no result: NPR1 antag, FLuc inh)
c1ccc2c(c1)COC1(CCN(CC3CC3)C1)CN2CC1CC1 (configuration not stated)	3T3 cytotox inconclusive (no result: NPR1 antag, FLuc inh)
CCOc1ccc(C(=O)N2CCC[C@H]2c2nc(-c3ccc(OC)cc3)no2)cc1OCC	none
O=C1CCN(CC(O)Cc2ccccc2)c2ccccc2CCN1C/C=C/c1ccccc1 (configuration not stated)	GPT2 inh inconclusive, 3T3 cytotox inconclusive, HEK293 tox 22µM (no result: NPR1 antag, FLuc inh)
CNC(=O)N1CCC(Cc2noc(C3CCOCC3)n2)C1 (configuration not stated)	none
Cc1ccc(CN2CCCC(c3nc(-c4cccnc4)no3)CCNC(=O)CC2)s1 (configuration not stated)	3T3 cytotox inconclusive, HEK293 tox 89µM
CN1CCC2(C1)CN(Cc1ccccc1)c1ccc(C(=O)NC3CCCCC3)cc12 (configuration not stated)	3T3 cytotox inconclusive, HEK293 tox 79µM
Cc1noc(C)c1-c1cc2cc(CO)oc2c(NCc2cccc(F)c2)n1	3T3 cytotox 25µM, HEK293 tox inconclusive
CCCn1ncc(CN2CC[C@H](N3CCN(C)CC3)[C@H](CCC(=O)O)C2)c1C	none
CS(=O)(=O)c1ccc(-c2cnc([C@@H]3COCCN3Cc3cnc4ccccc4c3)[nH]2)cc1	none
Clc1ccc(CNC[C@H]2Cn3c(-c4ccccc4)cnc3CO2)cc1	3T3 cytotox 89µM, NPR1 antag inconclusive, HEK293 tox 100µM
Cc1cc(CNC(=O)Cc2nonc2C)c2[nH]c(-c3ccccc3)c(C)c2c1	FLuc inh 10µM, HEK293 tox inconclusive
COc1ccc(C(=O)NC2CCCc3c2[nH]c2ccccc32)cc1OC (configuration not stated)	3T3 cytotox inconclusive, HEK293 tox 45µM
Cn1cnc2cc(-c3ccc(CO)cc3)cc(C(=O)NCc3cccnc3)c21	3T3 cytotox inconclusive
COc1ccc(N2CCN(c3nc(C(=O)N4CCN(C)CC4)cs3)CC2)cc1	GPT2 inh inconclusive, HEK293 tox inconclusive
OCC1(Cc2ccccc2)CCCN(Cc2ccccc2-c2ccco2)C1 (configuration not stated)	HEK293 tox inconclusive
CS(=O)(=O)NCCc1ccc(CC2CCN(C(=O)CC3CCCC3)CC2)cc1	3T3 cytotox 40µM, HEK293 tox inconclusive (no result: NPR1 antag, FLuc inh)
Cc1nn(C)c(=O)n1C1CCN(C(=O)Nc2ccc3c(c2)OCCO3)CC1	none (no result: NPR1 antag, FLuc inh)
Cn1cc(-c2cccc(CO)c2)c2nc(COc3ccc(Cl)cc3)cn2c1=O	3T3 cytotox inconclusive, FLuc inh inconclusive, HEK293 tox 63.1µM
